The record followed here is PubChem BioAssay (NCATS).

The structures appear in SMILES notation.

The nature of the first assay: qHTS profiling of the MIPE4 collection as inhibitors of Plasmodium falciparum (DD2) proliferation (AID 743345). The following applies: P. falciparum Dd2 in erythrocytes, SYBR Green DNA, 72 h; at 28.5 µM (top of the series) unless noted. A digest of the protocol: (§1)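 Erythrocytes infected with P. falciparum (0.3% parasitemia, 2.5% hematocrit) incubated with compounds 72 h at 37 C, 5% CO2. Lysis with saponin/Triton buffer containing SYBR Green I, overnight at room temperature in the dark; DNA fluorescence (485/535 nm) normalised to 0.29 uM artemisinin and DMSO.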
A general note: qHTS replaces the single test concentration by a dilution series.
Consider `COc1cc2cc(c1Cl)N(C)C(=O)C[C@H](OC(=O)C(C)C)[C@]1(C)O[C@H]1[C@H](C)[C@@H]1C[C@@](O)(NC(=O)O1)[C@H](OC)C=CC=C(C)C2`, for which the parasite growth remaining, % of DMSO control (lower = more inhibition) was determined as 16.8%.
The compound `CC(C)(C)c1cc(C=C(C#N)C#N)cc(Br)c1O` came in with a parasite growth remaining, % of DMSO control (lower = more inhibition) of 93.3%.
`Cn1cncc1[C@@](N)(c1ccc(Cl)cc1)c1ccc2c(c1)c(-c1cccc(Cl)c1)cc(=O)n2C` returned a parasite growth remaining, % of DMSO control (lower = more inhibition) of 33.3%.
Consider `COc1ccc2c(c1)CN(C)CC2c1ccc(Cl)c(Cl)c1` (stereo not drawn), for which the parasite growth remaining, % of DMSO control (lower = more inhibition) is 40.2%.
Compound `COc1cc([C@@H]2c3cc4c(cc3[C@@H](O)C3COC(=O)C32)OCO4)cc(OC)c1O` (stereo partly drawn) came in with a parasite growth remaining, % of DMSO control (lower = more inhibition) of 88.5%.

The nature of a further assay: qHTS profiling of the MIPE4 collection as inhibitors of Plasmodium falciparum (DD2) proliferation (Rep 2) (AID 743346). Conditions: P. falciparum Dd2 in erythrocytes, SYBR Green DNA, 72 h; at 28.5 µM (top of the series). A digest of the protocol: as §1
Regarding `CC(=O)OCC1=C(C(=O)O)N2C(=O)[C@@H](N)[C@@H]2SC1`, the parasite growth, % of control (lower = inhibition) turned out to be 77.5%.
In the case of `CC(=CCCC1=CCC(C2=CC(=O)OC2O)OC1O)CCC1=C(C)CCCC1(C)C` (stereo not drawn), the parasite growth, % of control (lower = inhibition) is 72%.
For `COc1ccc(CC2NCCc3cc(OC)c(OC)cc32)cc1OC` (stereo not drawn), the parasite growth, % of control (lower = inhibition) worked out at 55.8%.
Consider `C[C@]12Cc3cn[nH]c3C[C@@H]1CC[C@@H]1[C@H]2CC[C@@]2(C)[C@H]1CC[C@]2(C)O`, for which the parasite growth, % of control (lower = inhibition) was found to be 54.3%.
As to `O=[N+]([O-])c1ncc[nH]1`, the parasite growth, % of control (lower = inhibition) was 101%.
`CCC(=O)OC1CCC2C3CCC4=CC(=O)CC[C@@]4(C)C3CC[C@]12C` (stereo partly drawn): the parasite growth, % of control (lower = inhibition) was found to be 125%.
Consider `COCC1(CO)C(=O)C2CCN1CC2` (stereo not drawn), for which the parasite growth, % of control (lower = inhibition) was 42%.
As to `COC1=CC(C)=C[C@@H](C)[C@@H](O)[C@@H](C)CC(C)=CC=C[C@H](OC)[C@H]([C@@H](C)[C@@H](O)[C@H](C)[C@@]2(O)C[C@@H](O)[C@H](C)[C@@H](C(C)C)O2)OC1=O`, the parasite growth, % of control (lower = inhibition) is 13.8%.
Still for that read-out and setting: the figure for `C[C@@H]1O[C@@H](O[C@@H]2C=C3CC[C@@H]4[C@@H](CC[C@]5(C)[C@H](c6ccc(=O)oc6)CC[C@@]45O)[C@@]3(C)CC2)[C@H](O)[C@H](O)[C@H]1O` is 96.7%.
Regarding `CC1(N2CCC(n3c([C@@H]4CCCNC4)nc4ccccc43)CC2)CCCCCCC1`, the parasite growth, % of control (lower = inhibition) turned out to be 19.4%.
For `Clc1ccccc1C(c1ccccc1)(c1ccccc1)n1cccn1`, the parasite growth, % of control (lower = inhibition) was 11.6%.
Still for that read-out and setting: the figure for `C[C@]12CC[C@H](O)CC1=CC[C@H]1[C@H]3CCC(=O)[C@@]3(C)CC[C@@H]12` is 108%; for `C[C@]12CC[C@@H]3[C@@H](CCC4=CC(=O)CC[C@@H]43)[C@@H]1CC[C@@H]2OC(=O)CCc1ccccc1` it is 56.3%.
Same read-out and setting: the figure for `CCN1C[C@]2(OC(=O)c3ccccc3NC(C)=O)CC[C@H](OC)[C@@]34[C@H]5CC6[C@@H](OC)C[C@](O)(C(C[C@@H]23)[C@@H]14)[C@@]5(O)[C@@H]6OC` is 72.6%.
Consider `CCc1c(C(=O)C(N)=O)c2c(OCC(=O)O)cccc2n1Cc1ccccc1`, for which the parasite growth, % of control (lower = inhibition) amounted to 83.8%.
On to `CC(C)[C@]12O[C@@H]1[C@@H]1O[C@]13[C@]1(O[C@H]1C[C@@H]1C4=C(CC[C@@]13C)C(=O)OC4)[C@H]2O`, for which the parasite growth, % of control (lower = inhibition) came out at 49.4%.
On the same count and under the same terms, the figure for `C1=C2CCCN[C@H]2[C@@H]2C[C@H]1[C@@H]1CCCCN1C2` is 69.3%; for `CCOP(=O)(OCC)C(C)NC(=O)N(CCCl)N=O` (stereo not drawn) it is 135%; for `C=C[C@@H]1CN2CCC1C[C@H]2[C@H](O)c1ccnc2ccccc12` (stereo partly drawn) it is 46.5%.
`CO[C@H]1CCC(O[C@H]2C[C@H]([C@]3(C)CC[C@]4(C[C@H](O)[C@@H](C)[C@@H]([C@@H](C)C=C(C)C(=O)[C@H](C)C[C@H](C)C(=O)O)O4)O3)O[C@]3(O[C@@H]([C@H]4O[C@@](O)(CO)[C@H](C)C[C@H]4C)C[C@H]3C)[C@H]2C)O[C@H]1C` (stereo partly drawn): the parasite growth, % of control (lower = inhibition) came to 23.1%.
Take `CCOC(=O)c1c(C(C#N)=CN)c2ccc(Cl)c(Cl)c2n1C`: the parasite growth, % of control (lower = inhibition) is 149%.
On to `CCOC(=O)Nc1ccc(NCc2ccc(F)cc2)cc1N`, for which the parasite growth, % of control (lower = inhibition) worked out at 30.4%.
Same read-out and setting: the figure for `CN[C@@H]1Cc2cccc3[nH]c(=O)n(c23)C1` is 82.7%; for `CC=C(C)C(=O)O[C@H]1C(C)=C2[C@@H]3OC(=O)[C@@](C)(O)[C@@]3(O)[C@@H](OC(=O)CCC)C[C@](C)(OC(C)=O)[C@@H]2[C@@H]1OC(=O)CCCCCCC` it is 16.2%.
For `CCN1CCN(C(=O)Cc2ccc(Nc3ncc(F)c(Nc4ccc(C(=O)Nc5ccccc5Cl)cc4)n3)cc2)CC1`, the parasite growth, % of control (lower = inhibition) was 14.2%.
Regarding `CC(C)N[C@@H]1CCn2c(=O)[nH]c3cccc(c32)[C@@H]1O`, the parasite growth, % of control (lower = inhibition) was determined as 118%.
Still for that read-out and setting: the figure for `CCCN1CCO[C@@H]2c3cc(O)ccc3OC[C@@H]21` is 91%; for `CC(N[C@H]1C[C@H]1c1ccccc1)c1ccc2c(c1)OCCO2` (stereo partly drawn) it is 64.1%.
Same read-out and setting: the figure for `CC[C@H]1C=CC=CC[C@@H](C)[C@H](O)[C@@](C)(O)C(=O)[C@@H](C)[C@H](O)[C@@H](C)C(=O)[C@@H](C)[C@H](O)[C@@H](C)C=CC(=O)O[C@@H]2[C@@H](C)[C@H](CC1)O[C@]1(CC[C@H](C)[C@H](C[C@@H](C)O)O1)[C@H]2C` is 20.2%; for `C#CC1(O)CCC2C3CCC4=CC(=O)CCC4(C)C3CCC21C` (stereo not drawn) it is 88%; for `CC(C)(C)[C@]1(O)C[C@@H]2OC(=O)C[C@@]23C(=O)O[C@@H]2OC(=O)[C@H](O)C213` (stereo partly drawn) it is 81.5%.
Regarding `C[C@](O)(COc1ccc(C#N)cc1)C(=O)Nc1ccc(C#N)c(C(F)(F)F)c1`, the parasite growth, % of control (lower = inhibition) stood at 20.8%.
With `CC(=O)O[C@@]12CO[C@H]1C[C@H](O)[C@@]1(C)C(=O)[C@H](O)C3=C(C)[C@@H](O)C[C@@](O)([C@@H](OC(=O)c4ccccc4)[C@@H]21)C3(C)C`, the parasite growth, % of control (lower = inhibition) worked out at 42.4%.
Still for that read-out and setting: the figure for `O=C1C=CC[C@@H]2[C@H]3CCCN4CCC[C@@H](CN12)[C@@H]34` is 86.7%; for `COc1cc2cc(c1Cl)N(C)C(=O)C[C@H](OC(=O)C(C)C)[C@]1(C)O[C@H]1[C@H](C)[C@@H]1C[C@@](O)(NC(=O)O1)[C@H](OC)C=CC=C(C)C2` it is 21.9%.
For the compound `CC(C)(C)c1cc(C=C(C#N)C#N)cc(Br)c1O`, the parasite growth, % of control (lower = inhibition) was 37.3%.
As for `COc1ccc2c(c1)CN(C)CC2c1ccc(Cl)c(Cl)c1` (stereo not drawn), the parasite growth, % of control (lower = inhibition) turned out to be 15.9%.
For `COc1cc([C@@H]2c3cc4c(cc3[C@@H](O)C3COC(=O)C32)OCO4)cc(OC)c1O` (stereo partly drawn), the parasite growth, % of control (lower = inhibition) was found to be 64.3%.
